Test results reported in PubChem BioAssay (NCATS).
A number with no mark means an inactive call. Results filed as inconclusive are left out. The source made the active and inactive calls. Unless noted, calls follow the shape of the dose curve; as a rule, active = well fitted curve in either direction with a large enough effect (not every such curve was filed as active); inconclusive = small, poorly fitted or top-dose-only effect, or another doubt; inactive = flat fitted curve, though single readings scatter.

tested on: not listed separately; assay: NFAT Signaling Pathway (AID 444); settings: Jurkat NFAT-bla M1, carbachol, beta-lactamase ratio, 5 h; at 17.2 µM (top of the series) unless noted;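 also: carbachol stimulus at about its EC50 of 1 µM final; % is scaled to controls: 0 for no effect and ±100 for the full control effect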
In short: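 Jurkat cells with NFAT-driven β-lactamase reporter and co-expressed M1 receptor, stimulated with carbachol (final 1 uM, ~EC50), compound titration, 5 h at 37 °C. CCF4 loaded 1 h at RT; 460/530 nm ratio gave %activity and AC50.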

Compound | activity change, negative = inhibition
CCOC(=O)C(O)(C1C(=O)CC(C)(C)CC1=O)C(F)(F)F (stereo not given) | 7.75%
CCCCCCCCCC(=O)N[C@@H](CN1CCOCC1)[C@@H](O)c1ccccc1 | 1.34% [at 38 µM]
CC1(C)Cc2c(C#N)c(NCC3CCCO3)nc(-c3ccco3)c2CO1 (stereo not given) | 5.63%
CN(C)CCCO[C@H]1[C@H]([C@H](O)CO)O[C@H]2OC(C)(C)O[C@@H]21 | 5.42% [at 38 µM]
COc1ccc(-c2nn3c(COc4ccccc4)nnc3s2)cc1OC | 6.83%
COc1ccccc1C(=O)N1CCN(Cc2ccc3c(c2)OCO3)CC1 | -10.5%
COc1ccc(CCCNC(=O)CC#N)cc1OC | -4.61%
CCCCCCCCCCCCCCCCCC(=O)NC[C@@H](COP(=O)([O-])OCC[N+](C)(C)C)OCC | 28.6% [at 38 µM] (active)

tested on: not listed separately; assay: Stat Signaling Pathway (AID 446); settings: ME-180 SIE beta-lactamase reporter, IL-6 stimulated, 5 h; at 17.2 µM (top of the series) unless noted;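 also: ME-180 cervical cancer cells given 40 pM IL-6 alongside compound; SIE-controlled beta-lactamase reporter measured as 460/530 nm FRET emission ratio; % is scaled to controls: 0 for no effect and ±100 for the full control effect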
In short: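 ME-180 SIE-bla cells; overnight plating; cpd + IL-6 40 pM, 5 h, 37 C; LiveBLAzer 2.5 h RT; 460/530 nm emission ratio. Normalized to 300 pM IL-6 and 125 nM JAK inhibitor controls.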

Compound | activity, negative = inhibition
COc1cc(-c2nn3c(-c4cccnc4)nnc3s2)cc(OC)c1OC | -7.44%
Cc1ccc(Cn2ncc3c(N4CCN(Cc5ccc(Cl)cc5)CC4)ncnc32)cc1 | -14.5%
CCN1CCc2c(C#N)c(N3CCOCC3)nc(NCc3ccccc3)c2C1 | 1.47%
O=c1c2c3c(sc2n2cnnc2n1Cc1ccccc1)CN(Cc1ccccc1)CC3 | -0.303%
COc1ccc(CN(C#N)c2nc(SC)nc(N(C)C)n2)cc1 | 2.92%
CCC1(C)Cc2c(sc3c2c(=O)n(C)c2nnc(SCC(=O)c4ccc(Cl)cc4)n32)CO1 (stereo not given) | -5.38%
COC(=O)NCC12CC3CC(C1)CC(CNC(=O)OC)(C3)C2 | -1.03%
COCCCNC(=O)c1c(N)n(/N=C/c2cccs2)c2nc3ccccc3nc12 | 21.4%
N#Cc1nc(COc2ccc(Cl)cc2)oc1N1CCN(Cc2ccccc2)CC1 | 4.41%
CCOC(=O)c1[nH]c2ccc(OC)cc2c1NC(=O)CCN1CCN(Cc2ccccc2)CC1 | 4.87%
Cc1ccc(NC(=O)CSC2=C(C#N)C(c3ccco3)C3=C(CCCC3=O)N2)cc1 (stereo not given) | 30.5%
COc1ccccc1-c1nnc2n1N=C(c1ccc(O)c(O)c1)CS2 | -15.4%
CCCSc1nnc2n(C)c(=O)c3c4c(sc3n12)CCC4 | -5.35%
COc1ccc(OC)c(NS(=O)(=O)c2ccc(N3CCCC3=O)cc2)c1 | 11.3%
Nc1c(C(=O)NCC2CCCO2)c2nc3ccccc3nc2n1/N=C/c1ccncc1 (stereo not given) | -9.64%
CC[C@H]1OC(=O)C[C@@H](O)[C@H](C)[C@@H](O[C@@H]2O[C@H](C)C[C@H](N(C)C)[C@H]2O)[C@@H](CC=O)C[C@@H](C)C(=O)C=C[C@]2(C)O[C@H]2[C@@H]1C | 1.05%

Compound | activity, negative = inhibition
CCOC(=O)C(C)Sc1nc(-c2cccs2)ccc1C#N (stereo not given) | -3.63%
CCCn1c(SCC#N)nc2c(c1=O)C1(CCCC1)Cc1ccccc1-2 | 2.26%
CCC(=O)Oc1ccc(C(CC)C(CC)c2ccc(OC(=O)CC)cc2)cc1 (stereo not given) | -3.77%
COc1cccc(CNc2ncc(Br)cc2Br)c1O | -21.8%
N#C/C(C(=O)NCc1ccco1)=C1/SC(Cc2ccc(Cl)cc2)C(=O)N1c1ccccc1 (stereo not given) | -13.4%
CCCCCCc1cc2cc(-c3nnc(-c4ccccc4O)o3)c(=O)oc2cc1O | 73.1% [activator] (active)
CCCN(CCC)C(=O)CC(c1ccc(F)cc1)c1ccco1 (stereo not given) | -3.11%
CC(=O)Nc1ccc(-c2cc3ccccc3o2)cc1 | -0.606%
Nc1nc2n(n1)C(c1cccs1)CC(c1ccc(F)cc1)N2 (stereo not given) | 1.08%
COC(=O)CSc1nc(-c2cccs2)ccc1C#N | -2.18%
CC(C)C1C(C#N)=C(N)Oc2n[nH]c(C(C)(C)C)c21 (stereo not given) | -18.4%
CCOC(=O)c1c2c(c(=S)n(-c3ccccc3)c1N)CCC2 | -15.9%
CN1CCN(C(=O)CSc2nc(-c3cccs3)ccc2C#N)CC1 | -1.05%
c1ccc2c(c1)CCOC2CNCCCN1CCCCC1 (stereo not given) | 2.31%
CCCCn1c(O)c(C=NCCCN(C)C)c(=O)[nH]c1=O | 3.99%
CN(C)CCCOC(=O)c1ccc(Cl)cc1Cl | 2.76%

biological target: Glucocorticoid receptor (Homo sapiens) (UniProt P04150); assay: GR-GFP Redistribution (AID 450;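 active = compounds whose dose series gives a full or clear partial fitted curve of increased nuclear translocation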; also: potency is read from the fitted curve at half-maximal effect); settings: U2OS GR-GFP nuclear translocation, laser cytometry, 2 h; series mostly up to 20.6 µM
Sequence (P04150 whole entry, looked up): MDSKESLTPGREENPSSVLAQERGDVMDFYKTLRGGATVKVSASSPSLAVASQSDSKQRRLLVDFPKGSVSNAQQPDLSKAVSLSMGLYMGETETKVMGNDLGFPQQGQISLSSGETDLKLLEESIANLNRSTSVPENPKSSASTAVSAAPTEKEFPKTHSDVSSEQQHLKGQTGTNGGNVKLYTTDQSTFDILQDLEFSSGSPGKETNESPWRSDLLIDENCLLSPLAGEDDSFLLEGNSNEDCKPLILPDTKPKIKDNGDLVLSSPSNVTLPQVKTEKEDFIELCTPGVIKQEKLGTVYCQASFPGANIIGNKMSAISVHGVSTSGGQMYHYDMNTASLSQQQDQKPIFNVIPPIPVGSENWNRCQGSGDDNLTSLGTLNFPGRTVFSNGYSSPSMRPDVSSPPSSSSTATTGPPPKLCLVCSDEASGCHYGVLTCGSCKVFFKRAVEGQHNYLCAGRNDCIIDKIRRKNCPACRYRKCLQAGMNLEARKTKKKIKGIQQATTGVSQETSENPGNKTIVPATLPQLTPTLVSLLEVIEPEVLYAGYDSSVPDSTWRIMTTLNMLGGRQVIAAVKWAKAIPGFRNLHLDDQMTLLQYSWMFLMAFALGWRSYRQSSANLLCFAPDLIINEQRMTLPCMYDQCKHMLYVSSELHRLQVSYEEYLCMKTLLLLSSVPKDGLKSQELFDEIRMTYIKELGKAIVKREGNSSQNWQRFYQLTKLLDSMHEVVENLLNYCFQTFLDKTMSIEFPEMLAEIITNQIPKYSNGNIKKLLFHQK

Compound | Potency [µM]
COc1cc(-c2nn3c(-c4cccnc4)nnc3s2)cc(OC)c1OC | > 20.6
Cc1ccc(Cn2ncc3c(N4CCN(Cc5ccc(Cl)cc5)CC4)ncnc32)cc1 | > 20.6
O=c1c2c3c(sc2n2cnnc2n1Cc1ccccc1)CN(Cc1ccccc1)CC3 | > 20.6
CCCCCCCCCC(=O)N[C@@H](CN1CCOCC1)[C@@H](O)c1ccccc1 | > 46
COc1ccc(CN(C#N)c2nc(SC)nc(N(C)C)n2)cc1 | > 20.6
CC1(C)Cc2c(C#N)c(NCC3CCCO3)nc(-c3ccco3)c2CO1 (stereo not given) | > 20.6
CCC1(C)Cc2c(sc3c2c(=O)n(C)c2nnc(SCC(=O)c4ccc(Cl)cc4)n32)CO1 (stereo not given) | > 20.6
COC(=O)NCC12CC3CC(C1)CC(CNC(=O)OC)(C3)C2 | > 20.6
COCCCNC(=O)c1c(N)n(/N=C/c2cccs2)c2nc3ccccc3nc12 | > 20.6
N#Cc1nc(COc2ccc(Cl)cc2)oc1N1CCN(Cc2ccccc2)CC1 | > 20.6
CN(C)CCCO[C@H]1[C@H]([C@H](O)CO)O[C@H]2OC(C)(C)O[C@@H]21 | > 46
CCOC(=O)c1[nH]c2ccc(OC)cc2c1NC(=O)CCN1CCN(Cc2ccccc2)CC1 | > 20.6
Cc1ccc(NC(=O)CSC2=C(C#N)C(c3ccco3)C3=C(CCCC3=O)N2)cc1 (stereo not given) | > 20.6
CCCSc1nnc2n(C)c(=O)c3c4c(sc3n12)CCC4 | > 20.6
COc1ccc(OC)c(NS(=O)(=O)c2ccc(N3CCCC3=O)cc2)c1 | > 20.6
COc1ccc(-c2nn3c(COc4ccccc4)nnc3s2)cc1OC | > 20.6
Nc1c(C(=O)NCC2CCCO2)c2nc3ccccc3nc2n1/N=C/c1ccncc1 (stereo not given) | > 20.6
CCOC(=O)C(C)Sc1nc(-c2cccs2)ccc1C#N (stereo not given) | > 20.6

Compound | Potency [µM]
COc1ccccc1C(=O)N1CCN(Cc2ccc3c(c2)OCO3)CC1 | > 20.6
CCCn1c(SCC#N)nc2c(c1=O)C1(CCCC1)Cc1ccccc1-2 | > 20.6
CCC(=O)Oc1ccc(C(CC)C(CC)c2ccc(OC(=O)CC)cc2)cc1 (stereo not given) | > 20.6
COc1cccc(CNc2ncc(Br)cc2Br)c1O | > 20.6
N#C/C(C(=O)NCc1ccco1)=C1/SC(Cc2ccc(Cl)cc2)C(=O)N1c1ccccc1 (stereo not given) | > 20.6
CCCN(CCC)C(=O)CC(c1ccc(F)cc1)c1ccco1 (stereo not given) | > 20.6
COc1ccc(CCCNC(=O)CC#N)cc1OC | > 20.6
CC(=O)Nc1ccc(-c2cc3ccccc3o2)cc1 | > 20.6
CCCCCCCCCCCCCCCCCC(=O)NC[C@@H](COP(=O)([O-])OCC[N+](C)(C)C)OCC | > 46
Nc1nc2n(n1)C(c1cccs1)CC(c1ccc(F)cc1)N2 (stereo not given) | > 20.6
COC(=O)CSc1nc(-c2cccs2)ccc1C#N | > 20.6
CC(C)C1C(C#N)=C(N)Oc2n[nH]c(C(C)(C)C)c21 (stereo not given) | > 20.6
CCOC(=O)c1c2c(c(=S)n(-c3ccccc3)c1N)CCC2 | > 20.6
CN1CCN(C(=O)CSc2nc(-c3cccs3)ccc2C#N)CC1 | > 20.6
c1ccc2c(c1)CCOC2CNCCCN1CCCCC1 (stereo not given) | > 20.6
CCCCn1c(O)c(C=NCCCN(C)C)c(=O)[nH]c1=O | > 20.6
CN(C)CCCOC(=O)c1ccc(Cl)cc1Cl | > 20.6
